EWS-Fli inh: EWS/Fli-driven NR0B1 reporter inhibitors, primary screen, A673 cells, NR0B1 luciferase, luminescence, MLPCN library; inhibition, % at 12.6 µM; AID 651661, 2012; viability-normalised; actives 0.67% (n = 350,000);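 active means mean inhibition of at least 50% after viability correction, with every replicate also passing that limit; inconclusive means mean reaches 50% but only one of two replicates passes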;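 further: firefly luciferase signal divided by Alamar Blue viability fluorescence both relative to DMSO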
GSIS activator: GLuc luminescence reporter in INS-1E cells, primary screen for activators of glucose-dependent secretion of insulin | INS-1E GLuc reporter insulin secretion, 2-3 h | activation, % at 16.6 µM | actives 0.61% (n = 370,000) | AID 743287, 2014;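 active means lowest replicate activation of at least 40%, so every replicate reaches that level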;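 further: 0% = median of neutral control wells and 100% = median of IBMX positive control wells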
Statin myotox sup: suppressors of statin myotoxicity in C2C12 myotubes, primary screen, cell-based, single point, plate reader. rescue of ATP level, % at 7.49 µM. actives 0.78% (n = 330,000). C2C12 myotubes + simvastatin, ATP luminescence, 48 h; scaled: DMSO 0, geranylgeraniol control 100;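 active means mean ATP rescue above about 67%, or every replicate alone reaching that limit, limit read from the data, passing the limit was not always enough; inconclusive means no clear call, values can overlap the other calls; inactive means mean under the limit and some replicate under it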;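 further: myotubes were challenged with 10 µM simvastatin during compound exposure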
miR122 inh: miR-122 Renilla sensor signal increase in Huh7, primary screen, miR-122 inhibitor project, cell-based, single point, plate reader; Huh7 miR-122 Renilla luciferase sensor, 48 h; neutral wells = 0, positive control = 100; activation (reporter increase), % at 12.5 µM; actives 0.3% (n = 340,000); AID 602342, 2012;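 active means mean replicate activation score at least 90 and every replicate individually at or above 90; inconclusive means only one of the two criteria met; inactive means neither criterion met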;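 further: higher luciferase means less miR-122 activity so hits act as miR-122 inhibitors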
HIV Env fusion: inhibitors of HIV-1 Env-driven cell-cell fusion, primary screen, HeLa-JRFL effector, CEM21 target cells, luciferase; inhibition, % at 12.3 µM; actives 1.1% (n = 360,000); AID 651610, 2012;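 active means mean replicate inhibition score of at least 50 and every replicate individually at or above 50; inconclusive means only one of the two criteria met; inactive means mean below 50 and not all replicates reaching 50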;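 further: 0% = plate neutral controls and 100% = maraviroc near 300 nM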
PAX8 inh HTS: inhibitors of PAX8-driven TPO luciferase reporter, primary screen, RMG-I cells, single concentration | SteadyGlo, 24 h | actives 1.2% (n = 360,000) | AID 652154, 2013 | inhibition, % at 12.6 µM;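 active means mean replicate inhibition at least 60% with every replicate also reaching 60%; inconclusive means only one of the two criteria is met; inactive means mean below 60% and not all replicates reaching 60%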;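 further: luciferase light reporting Pax8 driven TPO promoter activity; plate controls were median of neutral control wells for no effect and mitoxantrone controls for full effect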
Starred values were filed as active, the others as inactive; i = inactive; ? = inconclusive; / = no result shown; [ ] = remark or other dose. Most compounds without a hit are left out; they make up all but 3.1% or so of the library.

SMILES	EWS-Fli inh	GSIS activator	Statin myotox sup	miR122 inh	HIV Env fusion	PAX8 inh HTS
CC#CP(=O)(OC)C(O)(CF)c1ccccc1 (stereo unspecified)	11.1	11.0	104.8*	-2.2	-10.5	-6.7
S=C(NCCc1ccccc1)N1Cc2cc(N3CCCCC3)ccc2-n2nncc2C1	4.3	-40.9	6.8	71.6	75.1*	4.3
COc1ccc(C(C)=O)cc1Cc1c(O)[nH]c(=S)[nH]c1=O	-4.9	-5.1	103.3*	0.3	-5.4	24.8
COC(=O)[C@@H]1C[C@H]1[C@@H](NP(=O)(c1ccccc1)c1ccccc1)c1ccccc1	22.9	4.5	-7.9	-0.4	-8.5	-62.8
O=c1[nH]c2ccccc2n1C1CCN(C(c2ccccc2OC(F)(F)F)c2nnnn2-c2ccc3c(c2)OCCO3)CC1 (stereo unspecified)	15.0	-3.2	-9.8	-7.6	-12.8	94.2*
COc1ccc(CCNC2CCCCC2)cc1	7.0	-0.2	/	/	10.2	7.4
COC(=O)[C@H]1[C@H](CO)[C@H]2Cn3c(ccc(-c4cccc(C(=O)N(C)C)c4)c3=O)[C@@H]1N2C(=O)NC(C)C	-0.2	0.0	17.7	-4.2[16.7 µM]	/	-3.6
O=C(Nc1ccc(C(F)(F)F)cc1)c1cccn(Cc2ccc3c(c2)OC(F)(F)O3)c1=O	/	/	-1.5	3.9	106.2*	-1.4
COc1ccc(C[C@H]2NC[C@H](O)[C@H]2OC(C)=O)cc1	66.2*	/	78.5*	-12.9	-0.3	102.8*
Cc1cc(C)c(NC2=NCCCS2)c(C)c1	/	/	81.7*	2.9	/	/
C=C1C(=O)OC2CC3(C)OC3CCC(C)=CC(OC(C)=O)C12 (stereo unspecified)	-1.0	/	/	-0.9	33.4	95.3*
COC(=O)[C@@H]1[C@@H](CO)[C@@H]2Cn3c(ccc(-c4cccc(F)c4)c3=O)[C@H]1N2Cc1ccccc1	5.7	-5.6	34.9	-2.8[16.7 µM]	/	7.3
CC(C)CCCn1c(O)c(/C=C2/C=CC=N2)c(=O)[nH]c1=O	/	52.9*	/	/	-5.5	-10.7
Cc1cccc(C)c1NC(=O)c1cccn(Cc2ccc3c(c2)OC(F)(F)O3)c1=O	/	/	11.6	-2.5	66.6*	/
CCc1ccc(N2C(=O)NC(=O)/C(=C\C=C\c3ccco3)C2=O)cc1	70.6*	-12.2	21.0	-0.8	-119.0	41.7
S=C(NCCc1ccccc1)N1Cc2cc(-c3ccccc3)ccc2-n2nncc2C1	4.3	-1.0	-9.9	73.9	15.5	13.5
CC#CP(=O)(OCC)C(O)(c1ccccc1)C(F)(F)F (stereo unspecified)	/	/	3.0	-9.1	/	/
COc1cccc(C(c2nnnn2-c2ccc3c(c2)OCCO3)N2CCC(n3c(=O)[nH]c4ccccc43)CC2)c1OC (stereo unspecified)	25.2	17.5	-27.8	-11.4	22.1	93.0*
C[C@H]1CCC/C=C/[C@@H]2C[C@H](O)C[C@H]2[C@@H](O)/C=C/C(=O)O1	72.7*	-21.0	/	-12.4	81.7*	118.9*
COC(=O)[C@@H]1[C@@H](CO)[C@@H]2Cn3c(ccc(/C=C/c4ccccc4)c3=O)[C@H]1N2C(=O)C1CCC1	-0.3	-5.5	-7.3	-8.3[16.7 µM]	/	/
Cc1ccc(N2C(=O)NC(=O)/C(=C/C=C/c3ccco3)C2=O)cc1	/	-12.3	/	/	i	-4.2
CC(C)Oc1cccc(NC(=O)c2cccn(Cc3ccc4c(c3)OC(F)(F)O4)c2=O)c1	/	/	2.0	-6.3	43.1	/
COc1cc(/C=N/NP(=S)(c2ccccc2)c2ccccc2)ccc1O	/	/	-0.6	0.2	/	/
CCCC#Cc1ccc([C@@H]2[C@@H](CO)N3CCCCN(C(=O)Cc4ccccn4)C[C@@H]23)cc1	9.7	-12.0	/	19.6[16.7 µM]	/	2.0
COC(=O)[C@H]1C[C@@H]1[C@H](NP(=O)(c1ccccc1)c1ccccc1)c1ccccc1	-2.3	3.5	110.7*	3.6	-13.0	-23.5
SMILES	EWS-Fli inh	GSIS activator	Statin myotox sup	miR122 inh	HIV Env fusion	PAX8 inh HTS
Cc1cccc(C)c1NC1=NCCCS1	5.5	-25.2	3.0	-5.2	/	-5.1
CCCCN=C[C@]12CCC(O)CC1(O)CCC1[C@@H]2CC[C@]2(C)[C@H](C3C=CC(=O)O3)CCC12O (stereo partly specified)	73.3*	1.6	6.0	/	81.8*	107.2*
CCCNC(=O)N1[C@@H]2Cn3c(ccc(-c4ccccc4OC)c3=O)[C@H]1[C@@H](C(=O)O)[C@@H]2CO	-0.6	18.9	-15.5	0.4[16.7 µM]	/	-7.7
COC(=O)C1=C(c2ccc(OC)c(OC)c2)C[C@@H]2CC[C@H]1N2C(=O)NCCOc1ccc(OC)cc1	2.2	2.8	121.0*	0.6	16.6	2.2
C=C1C(=O)O[C@@H]2C[C@@H](C)[C@H]3C=CC(=O)[C@]3(O)C[C@@H]12	12.5	/	33.1	7.9	-33.0	44.9
CCCCn1c(O)c(C=NCCCn2ccnc2)c(=O)[nH]c1=O	/	/	-0.4	-4.5	/	/
COC(=O)C1=C(c2ccc(OC(F)(F)F)cc2)C[C@@H]2CC[C@H]1N2C(=O)N1CCCC1	22.6	/	-18.5	1.5	58.3*	12.1
CCCNC(=O)N1[C@@H]2c3ccc(-c4cccc(C(=O)N(C)C)c4)c(=O)n3C[C@H]1[C@H](CO)[C@H]2C(=O)O	0.6	9.7	/	/	/	-7.8
CCOc1ccc(C(C)=O)cc1Cc1c(O)[nH]c(=S)[nH]c1=O	-12.8	-1.0	4.9	-2.2	-12.5	13.8
COC(=O)C1=C(C(=O)OC)C2OC1c1cc3ccccc3cc12	2.2	117.8*	/	/	23.2	108.6*
CCC(C)OC(=O)c1c(N)n(Cc2cccs2)c2nc3ccccc3nc12 (stereo unspecified)	/	/	/	3.6	61.2*	/
CC1CC(C)CC(C)C(O)C(C#N)=CC=CCC(C2CCCC2C(=O)O)OC(=O)CC(O)C(C)C1 (stereo unspecified)	46.6	-26.9	/	-13.3	71.0*	102.0*
CCCC(=O)c1c(O)[nH]c(=O)[nH]c1=O	-5.3	14.5	96.9*	-8.2	/	/
Nc1c(C(=O)OCc2ccccc2)c2nc3ccccc3nc2n1Cc1cccs1	/	/	29.1	68.6	8.9	/
CCCNC(=O)N1[C@@H]2c3ccc(-c4ccccc4OC)c(=O)n3C[C@H]1[C@H](CO)[C@H]2C(=O)OC	1.1	2.6	7.1	-4.0[16.7 µM]	/	-0.8
COC(=O)C1=C(c2ccc(OC)c(OC)c2)C[C@@H]2CC[C@H]1N2C(=O)NCCO	-7.0	4.5	-5.5	0.5	?	-12.0
CC1OC(OC2C=C3CCC4C(CCC5(C)C(c6ccc(=O)oc6)CCC45O)C3(C)CC2)C(O)C(OC2OC(CO)C(O)C(O)C2O)C1O (stereo unspecified)	?	-3.2	/	-9.0	63.2*	106.0*

Screening results as filed in PubChem.
